Most compounds without a hit are left out; they make up all but 1.3% or so of the library.
RN4220 kill = growth inhibition of S. aureus RN4220, primary screen, OD600; 16 h; inhibition, % (test concentration not listed); 330,000 compounds, 0.33% hits; in the data active = inhibition above about 85%;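 also: plate controls were untreated cells for no effect and reference antibiotic for full effect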
PfHsp40 rescue = rescue of yeast from PfHsp40 toxicity, primary screen, S. cerevisiae, ATP luminescence; AID 504582, 2011; 340,000 compounds, 0.68% hits; growth rescue, % at 12.5 µM; S. cerevisiae expressing PfHsp40, growth rescue; in the data active = growth rescue above about 28%, passing the limit was not always enough; inconclusive = no clear call, values can overlap the other calls;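 also: yeast W303a lacking pdr1 and pdr3 grown in galactose medium; growth measured after three days at 30 °C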
BJeLR lethal = MLPCN primary cell-based screen for lethality selective to Ras in HRASV12 cells; BJeLR (HRASV12) viability, CellTiter-Glo ATP luminescence, 48 h; inhibition, % (no concentration beside the values); 300,000 compounds, 0.17% hits; AID 1554, 2009; in the data active = inhibition above about 50%; inconclusive = no clear call, values can overlap the other calls
SARS 3CLpro inh = SARS-CoV 3CLpro protease inhibitors, primary screen, biochemical, quenched FRET; Replicase polyprotein 1ab (Severe acute respiratory syndrome coronavirus), P0C6X7; recombinant SARS-CoV 3CLpro, quenched FRET peptide cleavage; inhibition, % at 6 µM; 290,000 compounds, 0.14% hits; AID 1706, 2009; in the data active = inhibition above about 12%
Sa ugtP lethal = growth inhibition of ugtP-null S. aureus, primary screen, RN4220 ugtP deletion, OD600; 16 h; growth inhibition, % (test concentration not listed); 330,000 compounds, 0.54% hits; in the data active = growth inhibition above about 68%;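 also: plate controls were untreated wells for no effect and antibiotic for full effect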
* = called active by the depositor.

What do the screens show for `COc1ccc(-c2cc3ncc(C(C)=O)c(C)n3n2)cc1`?
RN4220 kill: 2.4; PfHsp40 rescue: 53.1*; BJeLR lethal: -2.5; SARS 3CLpro inh: -1.9; Sa ugtP lethal: 2.8

What do the screens show for `C[C@H](NC(=O)c1nc[nH]c1C(=O)N[C@@H](Cc1ccccc1)C(=O)OC(C)(C)C)C(=O)OCc1ccccc1`?
PfHsp40 rescue: 2.7; BJeLR lethal: 6.2; SARS 3CLpro inh: 8.0

Results for O=C(N/N=C\c1cccc([N+](=O)[O-])c1O)C1COc2ccccc2O1 (stereo unspecified) ?
PfHsp40 rescue: 42.2*; BJeLR lethal: 13.1; SARS 3CLpro inh: 5.1

How did CC(C)C(=O)NC(c1ccccc1)c1cc([N+](=O)[O-])c2cccnc2c1O (stereo unspecified) do in these assays?
RN4220 kill: 73.6; PfHsp40 rescue: 1.8; BJeLR lethal: 6.0; SARS 3CLpro inh: -1.0; Sa ugtP lethal: 71.8

Results for COc1ccc2sc(-c3ccccc3OC)c(-c3ccc(O)cc3)c2c1 ?
PfHsp40 rescue: 21.9

What do the screens show for `CC(C)C[C@@H]1CN=C(N)N1C[C@@H]1CCCN1C[C@@H](C(C)C)N1C[C@@H](Cc2ccccc2)N(CCc2ccc(Cl)c(Cl)c2)C1=N`?
RN4220 kill: 99.4*; PfHsp40 rescue: 2.1; Sa ugtP lethal: 99.8*

What do the screens show for `O=C(NCc1ccccn1)C(=O)NCC1OCCN1S(=O)(=O)c1ccc(F)cc1` (stereo unspecified)?
RN4220 kill: 2.6; PfHsp40 rescue: 33.2*; BJeLR lethal: -16.8; SARS 3CLpro inh: -2.5; Sa ugtP lethal: 3.8

How did S=C(NCCc1ccccc1)Nc1ncccn1 do in these assays?
RN4220 kill: 2.2; PfHsp40 rescue: -1.0; Sa ugtP lethal: 1.7

What do the screens show for `Fc1ccc2[nH]c3c(N4CCc5ccccc5C4)ncnc3c2c1`?
RN4220 kill: -1.8; BJeLR lethal: 7.1; SARS 3CLpro inh: 1.3; Sa ugtP lethal: -23.0

How did Cc1ccc(C(=O)CN2/C(=C(\O)c3ccccc3)C(=O)c3ccccc3S2(=O)=O)c(C)c1 do in these assays?
RN4220 kill: 15.2; PfHsp40 rescue: 35.3*; BJeLR lethal: -1.6; SARS 3CLpro inh: 7.5; Sa ugtP lethal: 4.8

How did CSc1ccc(CNC(=O)C2Cc3cc(S(=O)(=O)N4CCCCC4)ccc3N2C(C)=O)cc1 (stereo unspecified) do in these assays?
RN4220 kill: -3.3; PfHsp40 rescue: 2.1; BJeLR lethal: -5.8; SARS 3CLpro inh: 3.6; Sa ugtP lethal: 16.2

What do the screens show for `Cc1ccc(C(=O)COc2ccccc2N2C(=O)c3ccccc3C2=O)cc1`?
RN4220 kill: 0.6; PfHsp40 rescue: -0.4; BJeLR lethal: -4.2; SARS 3CLpro inh: 0.8; Sa ugtP lethal: 9.2

Results for CCOC(=O)c1ccc(-c2c(-c3ccccc3OC)oc3ccccc23)cc1F ?
RN4220 kill: -5.5; PfHsp40 rescue: 0.5; Sa ugtP lethal: 92.4*

How did NC(=NN=Cc1ccco1)SC1CC(=O)N(c2ccc(C(=O)O)cc2)C1=O (stereo unspecified) do in these assays?
RN4220 kill: 4.6; Sa ugtP lethal: 6.6

What do the screens show for `CC(=O)c1cnc2cc(-c3ccc(C)cc3)nn2c1C`?
RN4220 kill: 3.1; PfHsp40 rescue: 1.5; BJeLR lethal: 1.2; SARS 3CLpro inh: -1.8; Sa ugtP lethal: 8.4

How did O=S(=O)(Nc1cc(Sc2cccc3cccnc23)c(O)c2ccccc12)c1ccccc1 do in these assays?
BJeLR lethal: 125.2*; SARS 3CLpro inh: 8.8

What do the screens show for `Cc1ccc(Nc2cnn(C34CC5CC(CC(CC(=O)O)(C5)C3)C4)c(=O)c2Cl)cc1`?
RN4220 kill: 1.1; PfHsp40 rescue: 0.9; BJeLR lethal: -1.6; SARS 3CLpro inh: 12.2*; Sa ugtP lethal: -0.8

Results for COc1ccc(-c2sc3ccc(OC)cc3c2-c2ccc(O)cc2)cc1 ?
RN4220 kill: 76.0; PfHsp40 rescue: 0.0; Sa ugtP lethal: 100.1*

How did Cc1cc(/C=C2\Sc3ccccc3N2C)cc(C)[n+]1CC1CCCO1 (stereo unspecified) do in these assays?
RN4220 kill: 100.2*; PfHsp40 rescue: 2.9; SARS 3CLpro inh: 2.4; Sa ugtP lethal: 100.6*

Screening results (PubChem BioAssay)
